Compound activity as filed in PubChem.
MITF primary: inhibitors of human MITF; O75030; AlphaScreen MITF homodimerization, bead proximity signal; inhibition, % at 2.6 µM; actives 0.91% (n = 650,000); in the data active = inhibition above about 50%
TEAD-YAP inh: TEAD-YAP interaction inhibition; HEK-TIYL cells, TEAD-Gal4/YAP UAS-luciferase luminescence; inhibition, % at 9.12 µM; actives 1.4% (n = 640,000); in the data active = inhibition above about 32%
FBW7 act: activators of human E3 ligase FBW7. normalized activity (activation), % at 26.1 µM. actives 0.13% (n = 650,000). AlphaScreen FBW7–phospho-cyclin E peptide binding, activator screen. AID 1259310; in the data active = normalized activity above about 1.9%;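 note: purified mutant Fbw7 with reduced substrate affinity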
Target sequence (Q969H0 whole entry, looked up): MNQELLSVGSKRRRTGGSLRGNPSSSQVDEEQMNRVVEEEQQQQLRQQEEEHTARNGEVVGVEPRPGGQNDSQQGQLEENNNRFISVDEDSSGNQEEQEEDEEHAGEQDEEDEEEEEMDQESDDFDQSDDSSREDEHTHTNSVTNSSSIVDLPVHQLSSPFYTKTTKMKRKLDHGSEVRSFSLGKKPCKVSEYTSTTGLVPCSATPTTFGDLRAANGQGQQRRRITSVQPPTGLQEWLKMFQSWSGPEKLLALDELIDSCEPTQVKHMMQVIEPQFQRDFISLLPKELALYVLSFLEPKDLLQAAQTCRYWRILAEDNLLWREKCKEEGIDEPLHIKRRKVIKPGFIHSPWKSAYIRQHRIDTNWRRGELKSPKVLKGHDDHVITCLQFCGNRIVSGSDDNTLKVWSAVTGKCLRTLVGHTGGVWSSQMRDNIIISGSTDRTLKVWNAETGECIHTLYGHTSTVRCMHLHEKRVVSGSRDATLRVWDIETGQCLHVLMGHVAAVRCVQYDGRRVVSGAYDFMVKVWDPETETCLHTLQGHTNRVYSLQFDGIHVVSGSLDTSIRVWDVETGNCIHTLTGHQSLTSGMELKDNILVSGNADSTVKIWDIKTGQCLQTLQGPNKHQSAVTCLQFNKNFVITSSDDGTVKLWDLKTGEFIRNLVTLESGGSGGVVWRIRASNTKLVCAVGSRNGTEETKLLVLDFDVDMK
GPR151 activ: activates the human receptor GPR151 | Q8TDV0 | PathHunter beta-arrestin GPR151 cells, luminescence | activation, % at 11.2 µM | actives 1% (n = 650,000) | AID 1508602; in the data active = activation above about 4.9%
Numbers stand for hits; ! = not confirmed by another sample. A selection: hits, their analogues and other compounds. The true share with any hit is near 3.4%.

Cc1ncn(-c2ccc(Nc3nccc(-c4ccc(N5CCCC(CO)C5)c(C#N)c4)n3)cc2)n1 (configuration not stated) was read as MITF primary inactive, TEAD-YAP inh 46.5, FBW7 act inactive and GPR151 activ inactive.
`COc1ccc2c(c1)OCC(Cc1ccc(OC)c(OC(C)=O)c1)C2=O` (configuration not stated) gave MITF primary inactive, TEAD-YAP inh 52, FBW7 act inactive and GPR151 activ inactive.
O=C(O)C1C2C=CC(C2)C1C(=O)Nc1cccc2c(-c3ccccc3)ccnc12 (configuration not stated) was read as MITF primary inactive, TEAD-YAP inh inactive, FBW7 act inactive and GPR151 activ inactive.
For CCCCN(C)c1ncnc(N)c1[N+](=O)[O-] the results were MITF primary inactive, TEAD-YAP inh 41.5, FBW7 act inactive and GPR151 activ inactive.
OCC1CCCCN1Cc1cc(Cl)c2cccnc2c1O (stereo not drawn) (tested in a mixture with another compound) was read as MITF primary 65.8, TEAD-YAP inh 76.2, FBW7 act inactive and GPR151 activ inactive.
Screening CCN(CC)c1nc(NCc2cccc(C(F)(F)F)c2)nc(Nc2ccc(C(F)(F)F)cc2)n1 returned MITF primary inactive, TEAD-YAP inh inactive, FBW7 act inactive and GPR151 activ inactive.
For O=C(CSc1ncnc2c1nnn2Cc1ccc(F)cc1)N1CCCCCC1 the results were MITF primary inactive, TEAD-YAP inh inactive, FBW7 act inactive and GPR151 activ inactive.
`CCNc1ccc(C(=O)NN)cc1[N+](=O)[O-]` gave MITF primary inactive, TEAD-YAP inh 35, FBW7 act inactive and GPR151 activ inactive.
`COc1cccc2sc(Nc3nnc(-c4ccccc4)o3)nc12` gave MITF primary inactive, TEAD-YAP inh inactive, FBW7 act inactive and GPR151 activ inactive.
`CCOC(=O)C1=C(CN2CCC(C(N)=O)CC2)NC(=O)NC1c1cccs1` (configuration not stated) gave MITF primary inactive, TEAD-YAP inh inactive, FBW7 act 2.6 and GPR151 activ inactive.
For COc1cc(OC)cc(-c2cc3nc4c(c(NCc5cccnc5)n3n2)CCC4)c1 the results were MITF primary inactive, TEAD-YAP inh 44.7, FBW7 act inactive and GPR151 activ inactive.
`COc1cc(C)ccc1S(=O)(=O)Oc1cccc2ccc(C)nc12` gave MITF primary inactive, TEAD-YAP inh 37, FBW7 act inactive and GPR151 activ inactive.
Cc1ccc2nc(-c3ccc(NC(=O)/C=C/c4cccc([N+](=O)[O-])c4)cc3)sc2c1 was read as MITF primary inactive, TEAD-YAP inh inactive, FBW7 act inactive and GPR151 activ inactive.
Cc1ccc(CNc2c(-c3ccccc3)c(=O)c2=O)cc1 was read as MITF primary inactive, TEAD-YAP inh inactive, FBW7 act inactive and GPR151 activ inactive.
COc1ccc(Nc2ncc(-c3ccc(CN)cc3)n3ccnc23)cc1 was read as MITF primary inactive, TEAD-YAP inh inactive, FBW7 act inactive and GPR151 activ inactive.
`Cc1ccc(Nc2c(-c3ccccc3)c(=O)c2=O)cc1F` gave MITF primary inactive, TEAD-YAP inh 35, FBW7 act inactive and GPR151 activ inactive.
O=c1cc(-c2ccccc2O)oc2cc(O)ccc12 was read as MITF primary inactive, TEAD-YAP inh inactive, FBW7 act inactive and GPR151 activ inactive.
Screening COc1ccc(S(=O)(=O)NCc2cccnc2)c2ccccc12 returned MITF primary inactive, TEAD-YAP inh inactive, FBW7 act inactive and GPR151 activ inactive.
Screening CC(C)(C)c1ccccc1OCC(=O)Nc1ccccc1C(=O)O returned MITF primary inactive, TEAD-YAP inh inactive, FBW7 act inactive and GPR151 activ inactive.
Screening COc1cc(SC)ccc1C(=O)N1CCN(c2ccccc2OC)CC1 returned MITF primary inactive, TEAD-YAP inh 56.3, FBW7 act inactive and GPR151 activ inactive.
For COc1ccc(N2C(=O)NC3CC2(C)Oc2c(OC)cccc23)cc1 (configuration not stated) the results were MITF primary inactive, TEAD-YAP inh inactive, FBW7 act inactive and GPR151 activ inactive.
Screening CC[N+](CC)=c1ccc2nc3c(cc(N)c4ccccc43)oc-2c1 returned MITF primary inactive, TEAD-YAP inh 33, FBW7 act inactive and GPR151 activ inactive.
Screening O=C(Nc1ccc2c(c1)CN(C1CCSCC1)CC2)C1(c2ccccc2)CC1 returned MITF primary inactive, TEAD-YAP inh inactive, FBW7 act inactive and GPR151 activ inactive.
Screening Cc1ccc(C(=O)/C=C/Nc2cccc(Cl)c2C)o1 returned MITF primary inactive, TEAD-YAP inh inactive, FBW7 act inactive and GPR151 activ inactive.
Screening CC(C)c1ccc(OCC(=O)Nc2nccs2)cc1 returned MITF primary inactive, TEAD-YAP inh 81, FBW7 act inactive and GPR151 activ inactive.
Screening O=C(CN1C(=O)/C(=C\c2cccc(Cl)c2)Sc2ccccc21)NCc1cccnc1 returned MITF primary inactive, TEAD-YAP inh inactive, FBW7 act inactive and GPR151 activ inactive.
`O=C1CC(c2c[nH]c3ccccc23)C(=O)N1c1ccc(O)cc1` (configuration not stated) gave MITF primary inactive, TEAD-YAP inh inactive, FBW7 act inactive and GPR151 activ inactive.
For O=C(/C=C/c1ccc([N+](=O)[O-])cc1)Nc1cccc(C(=O)c2ccc(F)cc2)c1 the results were MITF primary inactive, TEAD-YAP inh 37.9, FBW7 act inactive and GPR151 activ inactive.
For C/C(=N\Nc1nc2ccccc2[nH]1)c1cccnc1 the results were MITF primary inactive, TEAD-YAP inh inactive, FBW7 act inactive and GPR151 activ inactive.
Cc1cc(Br)ccc1N1C(=O)/C(=C/c2ccc(Cl)cc2)C=C1c1ccccc1 was read as MITF primary inactive, TEAD-YAP inh inactive, FBW7 act 1.9 and GPR151 activ inactive.
CCN1CCN(C(=O)CCCOc2ccccc2)CC1 was read as MITF primary inactive, TEAD-YAP inh 43, FBW7 act inactive and GPR151 activ inactive.
Screening CCN(CC)C(=O)Cn1cnc2sc(C(=O)Nc3nc4ccccc4s3)c(C)c2c1=O returned MITF primary inactive, TEAD-YAP inh 80.2, FBW7 act inactive and GPR151 activ inactive.
Screening CCCNC(=O)N1CCN(c2nc3ccccc3s2)CC1 returned MITF primary inactive, TEAD-YAP inh inactive, FBW7 act inactive and GPR151 activ inactive.
Cc1cccc(N2CCN(c3ncnc4c3cnn4-c3ccccc3)CC2C)c1 (configuration not stated) was read as MITF primary inactive, TEAD-YAP inh 43.1, FBW7 act inactive and GPR151 activ inactive.
`CC(=O)c1ccc(NC(=O)COC(=O)CN2C(=O)C3CCCCC3C2=O)cc1` (configuration not stated) gave MITF primary inactive, TEAD-YAP inh inactive, FBW7 act inactive and GPR151 activ inactive.
`CC(=O)N1CCSc2cc(S(=O)(=O)NCCCc3ccccc3)ccc21` gave MITF primary inactive, TEAD-YAP inh 35, FBW7 act inactive and GPR151 activ inactive.
COCc1nc2ccccc2n1CCc1noc(-c2ccc(OC)cc2)n1 was read as MITF primary inactive, TEAD-YAP inh inactive, FBW7 act inactive and GPR151 activ inactive.
`Cc1ccc(-c2cc(C(=O)N3CCOCC3)no2)cc1` gave MITF primary inactive, TEAD-YAP inh 43, FBW7 act inactive and GPR151 activ inactive.
`CCOc1cc(CN2CCCCC2)ccc1OC` gave MITF primary inactive, TEAD-YAP inh inactive, FBW7 act inactive and GPR151 activ inactive.
Cc1ccccc1C(=O)N/N=C/c1cccc(O)c1O was read as MITF primary inactive, TEAD-YAP inh 59, FBW7 act inactive and GPR151 activ inactive.
